Measured values taken from PubChem BioAssay (Tox21).
“And” between values parts separate entries of the source, which are not always exact repeats. Equal values may be shown once. Inconclusive results are not listed. Entries that show only a call come without a potency. More than one record can exist for a structure, and the calls need not agree. The source made the active and inactive calls. Calls come from the whole dose curve.

Experiment: qHTS assay to identify small molecule antagonists of the sonic hedgehog signaling (Shh) pathway (AID 1259369); note: nearly all actives have a fitted effect of over 45% in size
Conditions: NIH/3T3 Gli1-Luc reporter, Shh antagonist, luminescence 24 h; series mostly up to 92.4 µM; activity change, negative = inhibition: at the top concentration
Source text: U.S. Tox21 Program National Center for Advancing Translational Sciences [NCATS] NIH Chemical Genomics Center [NCGC] U.S. Environmental Protection Agency [EPA] National Institutes of Environmental Health Sciences [NIEHS] National Toxicology Program [NTP] U.S. Food and Drug Administration [FDA] Tox21 Assay Overview: The sonic hedgehog (Shh) pathway is essential for normal embryonic development. Dysregulation of the Shh pathway can cause severe developmental defects in organs. Therefore chemicals that interfere with the pathway are potential developmental toxicants. A cell line designated 3T3Gli1-Luc (DMB/OARSA/CFSAN/FDA, Laurel, MD), a NIH/3T3 derived clone containing stably integrated Gli1-Luc reporter is used to detect chemical interference of the Shh pathway, by changes in the expression of the firefly Luc gene under the control of the Gli1 transcriptional response element. This cell line was used to screen Tox21 libraries for identifying and prioritizing the potential developmental toxicants that interfere Shh pathway. Conditioned medium-stimulated mode was used to screen for chemicals inhibiting Shh signaling.
Tox21 Assay Protocol Summary: 3T3 Gli1-Luc cells were dispensed at 2,000 per well in 5uL of culture medium into white solid bottom 1536-well plates (Greiner Bio-One, Monroe, NC) using a Multidrop Combi (Thermo Scientific, Waltham, MA) dispenser. The assay plates were incubated at 37 C and 5% CO2 for 4hr, and then 23nL of compounds dissolved in DMSO and positive control were transferred using a Pintool station (Wako, San Diego, CA). The compound transfer was followed by the addition of 1ul conditioned medium or assay buffer using two separate tips of Flying Reagent Dispenser (FRD, Aurora Discovery, San Diego, CA). The assay plates were incubated at 37C and 5% CO2 for 24hr. For luciferase read, 4uL of Amplite Luciferase reporter gene assay reagent (AAT Bioquest, Inc. Sunnyvale, CA) was added to each well of the assay plates using FRD and incubated at room temperature for 30min. The luminescence signal was measured using a ViewLux plate reader (Perkin Elmer, Shelton, CT).
Potency is the fitted concentration of half-maximal effect.

SMILES | Potency | activity change, negative = inhibition
C[C@@H]1O[C@@H](OC[C@H]2O[C@@H](Oc3c(-c4ccc(O)c(O)c4)oc4cc(O)cc(O)c4c3=O)[C@H](O)[C@@H](O)[C@@H]2O)[C@H](O)[C@H](O)[C@H]1O | inactive | –
CCC(C)C=O (stereo not given) | inactive | –
Cc1ccc(N)c(S(=O)(=O)O)c1 | inactive | –
CCCCNC(N)=O | inactive | –
O=c1c(-c2ccc(O)cc2)coc2cc(O)ccc12 | 13.5 µM (active) and 19.3 µM (active) | –
O=S(=O)(O)c1cc(S(=O)(=O)O)c2c(N=Nc3ccccc3)c(O)ccc2c1 | inactive | –
O=Nc1ccc(O)cc1 | – | -10.1% (inactive)
Clc1cc(Cl)c(Cl)cc1Cl | inactive | –
Oc1c(Cl)cc(Cl)c(Cl)c1Cl | 48.6 µM (active) | –
O=C1N=C(O)CN1/N=C/c1ccc(-c2ccc([N+](=O)[O-])cc2)o1 | – | -29.5% [at 42.5 µM] (inactive)
CC(=O)[C@@]1(O)CC[C@H]2[C@@H]3CCC4=CC(=O)CC[C@]4(C)[C@H]3CC[C@@]21C | – | -26.8% [at 42.5 µM] (inactive)
ClC1=C(Cl)C(Cl)(Cl)C(Cl)=C1Cl | – | 7.84% (inactive)
O=[N+]([O-])c1cc(N(CCO)CCO)ccc1NCCO | inactive | –
CC1CC(OC(=O)c2ccccc2O)CC(C)(C)C1 (stereo not given) | 27 µM (active) and inactive | –
CC(C)Cc1ccccc1 | – | 11.3% (inactive)
C=C(C)C(=O)OCCCCCCCCCCCC | inactive | –
Cc1ccc(C)c(C)c1 | inactive | –
O=C1O[C@H](CO)[C@@H](O)[C@H](O)[C@H]1O | inactive | –
OC[C@@H](O)[C@H](O)[C@H](O)[C@@H](O)CO | inactive | –
C[C@@H](O)[C@H]1C(=O)N2C(C(=O)O)=C(S[C@@H]3CN[C@H](C(=O)N(C)C)C3)[C@H](C)[C@H]12 | inactive | –

SMILES | Potency | activity change, negative = inhibition
CNC[C@H](O)[C@@H](O)[C@H](O)[C@H](O)CO | inactive | –
c1ccc2[nH]cnc2c1 | inactive | –
CCCCCCCCC | – | 3.83% (inactive)
CC(=O)Nc1ccc(C(=O)O)cc1 | inactive | –
CC1=CC[C@H]2C[C@@H]1C2(C)C | inactive | –
NS(=O)(=O)c1cc2c(cc1Cl)NC=NS2(=O)=O | inactive | –
CC(C)(N=C=O)c1cccc(C(C)(C)N=C=O)c1 | inactive | –
Cc1cc(O)c2c(c1)C(=O)c1cc(O)cc(O)c1C2=O | 34.4 µM (active) | –
CC(C)(C)C(=O)C1C(=O)c2ccccc2C1=O | 68.6 µM (active) | –
CC1=C(/C=C/C(C)=C/C=C/C(C)=C/CO)C(C)(C)CCC1 | 15.5 µM (active) | –
C=C(C)C(=O)OCCCCCC | inactive | –
CCC(=O)O | inactive | –
CCCCCCC(C)(C)S | inactive | –
NCCNCCNCCNCCN | inactive | –
C=C1CC[C@H](O)CC1=C/C=C1\CCC[C@]2(C)[C@@H]([C@H](C)/C=C/[C@H](C)C(C)C)CC[C@@H]12 | 4.81 µM (active) and 17.2 µM (active) | –
C=CC(=O)OCCCCCCCC(C)C | inactive | –
CCOC(=O)[C@H](CCc1ccccc1)N[C@@H](C)C(=O)N1Cc2ccccc2C[C@H]1C(=O)O | inactive and 16.8 µM (active) | –
CC(C)(CO)COC(=O)C(C)(C)CO | inactive | –
CCCCC(CC)COC(C)=O (stereo not given) | inactive | –
CN(C)c1ccc(C(=N)c2ccc(N(C)C)cc2)cc1 | 2.4 µM (active) and 11.7 µM (active) | –
